Structures are written as SMILES. Results filed as inconclusive are left out. Unmarked numbers belong to inactive results. Active and inactive are the calls of the source. The call rests on the fitted dose curve; in most records, active means well fitted activation curve with a large enough effect; inconclusive means small, poorly fitted or top-dose-only effect; inactive means flat fitted curve, though single readings scatter.

This test can be described thus: Cell viability assay for measurement of the protective activity of small molecules against cell death caused by Zika virus infection in human astrocytoma cells. Conditions: SNB-19 Zika virus cytoprotection, ATP luminescence, 72 h; series mostly up to 46.1 µM; protection from virus-induced cell death: at the top concentration. The text has this: National Center for Advancing Translational Sciences [NCATS] Johns Hopkins University School of Medicine Florida State University Assay Overview: Zika virus infection causes cell death in certain cell types including human neural progenitor cells (hNPCs), astrocytes, and astrocytoma cell line (SNB-19). This cell viability assay measures the ATP content (level) in human astrocytoma cells (SNB-19) using a luminescence readout that is proportional to viable cell numbers. Decrease in the luminescence signal after Zika virus infection indicates the cell death caused by Zika virus. Small molecule inhibitors […] the decreased luminescence signal after Zika virus infection, indicating the protective effect of that small molecule on the cell death caused by Zika virus infection. This observed protective effect of small molecules against Zika virus induced cell death may result from inhibition of virus replication or cellular response to the virus infection.
Assay Protocol Summary: The medium for SNB-19 cells is composed of RPMI 1640 (ATCC, Cat.# 30-2001), 10% fetal bovine serum (FBS) (GE healthcare Life Sciences, Cat.# SH30071.03), and 1% Pen/Strep (Gibco, Cat.# 15140-122). The ATP content assay kit (PerkinElmer, Cat.# 6016731) was used to determine cell viability. The reagent was reconstituted and prepared as described by the manufacturer. Cells were seeded in 384- or 1536-well assay plates and cultured at 37 C with 5% CO2 for 16 to 20 hours. The typical cell seeding density in the 1536-well plate assay is 250 cells/well in 3ul medium for SNB-19 cells in tissue culture treated plates. Compounds were added to cells and incubated for one hour before addition of ZIKV solution to cells (2 FFU/cell). After incubation at 37 C with 5% CO2 for 72 hours, the reagent mixture of the ATP content assay kit was added to each well, followed by incubation at room temperature for 10 minutes. The luminescence intensity of the assay plates was measured using a ViewLux plate reader (PerkinElmer). […] The percentage inhibitions of the decreased cell viability by small molecule inhibitors were then calculated.
Turning to `CCCC(=O)OC[C@@H](OC(=O)CCC)[C@@H](OC(=O)CCC)[C@H](Cn1c2nc(=O)[nH]c(=O)c-2nc2cc(C)c(C)cc21)OC(=O)CCC`, the “protection from virus-induced cell death” value was 6.76%. Still for that read-out and setting: next, `COc1cccc(-c2cc(=O)c3ccccc3o2)c1N`: -13.9%. With `O=C(Nc1ccc([N+](=O)[O-])cc1Cl)c1cc(Cl)ccc1O`, the Potency is 1.55 µM (active).

As to `Oc1cc(O)cc(/C=C/c2ccc(O)c(O)c2)c1`, the “protection from virus-induced cell death” value was -15.2%. Turning to `CC(=O)Oc1cccc2c1C(=O)c1c(OC(C)=O)cc(C(=O)O)cc1C2=O`, the “protection from virus-induced cell death” value is 6.53%. As to `CS(=O)(=O)c1ccc(-c2cn3ccccc3n2)cc1`, the “protection from virus-induced cell death” value was -14.4%. On to `Cc1cccc(C#Cc2ccccc2)n1`, for which the “protection from virus-induced cell death” value was -5.24%. Same read-out and setting: for `Cc1ccc(C(=O)c2ccc(CC(=O)O)n2C)cc1` the value was 15.6%; for `COc1cc2nc(N3CCN(C(=O)C4CCCO4)CC3)nc(N)c2cc1OC` (stereo not given), -1.91%; for `c1ccc(CCNc2nc(-c3ccccc3)cs2)cc1`, 2.69%. Still for that read-out and setting: next, `COc1ccc(C=CC(=O)Nc2ccccc2C(=O)O)cc1OC`: -10.7%; `CCCCCCOc1ccccc1C(N)=O`: 0.0427%; `O=c1cc(-c2ccccc2)oc2cc(O)c(O)c(O)c12`: -7.06%. The same measure, in the same setting: for `Cc1cccc(/C=C/c2ccccc2)n1` the value was -0.0925%; for `NC(N)=NN=C(/C=C/c1ccc([N+](=O)[O-])o1)/C=C/c1ccc([N+](=O)[O-])o1`, -21.8%. With `Cc1nc(N)sc1-c1ccnc(Nc2ccc(N3CCOCC3)cc2)n1`, the “protection from virus-induced cell death” value was 22%. Same read-out and setting: next, `COc1ccc(-c2cc(=O)c3c(O)cc(O)cc3o2)cc1O`: 10.6%.

As to `CCC(C)SSc1ncc[nH]1` (stereo not given), the Potency was 24.5 µM (active).

`CN(C)c1ccc2cc(C(=O)N[C@@H](CCCN=C(N)CCl)C(=O)NCc3ccccc3)ccc2c1`: the Potency was 4.35 µM (active). As to `C=C1C(=O)[C@@]23C(CC[C@@H]1[C@H]2O)[C@@]12CO[C@]3(O)[C@@H](O)[C@@H]1C(C)(C)CC[C@@H]2O` (stereo not given in full), the “protection from virus-induced cell death” value is -16.5%. On the same count and under the same terms, next, `Cc1c(C(=O)O)c(O)cc2c1C(=O)c1c(O)c([C@@H]3O[C@H](CO)[C@@H](O)[C@H](O)[C@H]3O)c(O)c(O)c1C2=O`: -5.16%. Same read-out and setting: for `O=C(O)CCC(=O)c1ccc(-c2ccccc2)cc1` the value was -4.58%. As to `CCC(C(=O)O)c1ccc(N2Cc3ccccc3C2=O)cc1` (stereo not given), the “protection from virus-induced cell death” value is -4.15%.

`O=C(O)c1cccc(-c2noc(-c3ccccc3F)n2)c1`: the “protection from virus-induced cell death” value was -13.8%. As for `C[C@H](NC(=O)C(=O)Nc1ccccc1C(C)(C)C)C(=O)N[C@@H](CC(=O)O)C(=O)COc1c(F)c(F)cc(F)c1F`, the Potency was 0.489 µM (active).

For the compound `C/C(=N\O)c1ccc(OCC(=O)N2CCCCC2)cc1`, the “protection from virus-induced cell death” value is -12.8%. Consider `Cc1ccc(O)c(-n2nc3ccccc3n2)c1`, for which the “protection from virus-induced cell death” value is -2.26%. For the compound `CC(=O)Nc1ccc([C@H](C)C(=O)Nc2ncc(C(C)C)s2)cc1`, the Potency was 6.15 µM (active). Regarding `CC1(C)OC2=C(C(=O)c3ccccc3C2=O)[C@H](NCc2ccccc2)[C@H]1O`, the “protection from virus-induced cell death” value was -22.5% [at 88.3 µM]. Still for that read-out and setting: for `OCc1ccc(-c2ccc(-c3ccc(CO)s3)o2)s1` the value was 4.23%. Consider `C=CCCCCCCCCC(=O)O`, for which the “protection from virus-induced cell death” value is -10.8%. With `O=C1c2ccccc2C(=O)c2c(NCCc3ccc(O)cc3)ccc(NCCc3ccc(O)cc3)c21`, the Potency was 19.5 µM (active). As for `CC(O)=C(C#N)C(=O)Nc1ccc(C(F)(F)F)cc1`, the “protection from virus-induced cell death” value was -10%.

For the compound `CC1(C)Cc2c(sc(NC(=S)NC(=O)c3ccccc3)c2C(=O)O)CO1`, the “protection from virus-induced cell death” value is 10.2%.

As to `COc1ccc(-c2coc3cc(O)ccc3c2=O)cc1`, the “protection from virus-induced cell death” value is -7.12%.

Consider `NC(=O)c1cccc2[nH]c(-c3ccc([C@H]4CCCN4)cc3F)nc12`, for which the “protection from virus-induced cell death” value is -12.1%. Still for that read-out and setting: for `O=C1C(Cl)=C(NCCN2CCOCC2)C(=O)c2ncccc21` the value was -21%; for `N[C@H](CSC(c1ccccc1)(c1ccccc1)c1ccccc1)C(=O)O`, 4.41%. On the same count and under the same terms, next, `CC(C)c1ccc2oc3nc(N)c(C(=O)O)cc3c(=O)c2c1`: -20.4%. On the same count and under the same terms, for `CN1CCN(c2cc3c(nn2)Oc2ccccc2N3C)CC1` the value was -0.644% [at 23.8 µM].

These data come from PubChem BioAssay AID1224854 (National Center for Advancing Translational Sciences (NCATS), 2016).
